From PubChem BioAssay
mHTT-CaM PPI inh: disrupts binding of mutant huntingtin to calmodulin; 3.6% of 190,000 active; AlphaScreen His-mHTT/GST-CaM binding, luminescence; inhibition, % at 15 µM; AID 1671202; P42858;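 also: 0% = both proteins with DMSO and 100% = one protein alone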
Pf apPOL inh: Pf-apPOL DNA polymerase inhibition; Recombinant Pf-apPOL, molecular beacon fluorescence, 1.5 h; inhibition, % at 10 µM; 0.25% of 210,000 active
* hit, by the source's call; i = inactive; . = no result given. Sampled rows, rich in hits. Any-hit rate of the full collection: about 3.6%. Rule as the data show it: active = inhibition above about 50%; inactive = the rest.

SMILES	mHTT-CaM PPI inh	Pf apPOL inh
COc1ccc(-n2c(/C=C/c3ccc(O)c(OC)c3)nc3ccccc3c2=O)cc1	10.1	-3.8
O=c1oc2ccccc2c(O)c1C(c1cccnc1)c1c(O)c2ccccc2oc1=O	6.7	-3.5
CC1CN(c2ccc(C(F)(F)F)cc2[N+](=O)[O-])CC(C)N1 (centres undefined)	-3.0	2.1
O=S(=O)(F)c1ccc(C2=CC(c3ccccc3)n3ncnc3N2)cc1 (centres undefined)	100.0*	-5.1
NC1(Cc2ccc(Cl)cc2)CC1	0.0	.
COc1cc(C=C2Oc3cc(OC(=O)N(C)C)cc(C)c3C2=O)cc(OC)c1OC	-5.7	-8.2
CC12CCC(=O)C=C1CCC1C2CCC2(C)C1CCC2(C)O (centres undefined)	4.9	-7.2
COc1cc(/C=C/[N+](=O)[O-])cc(I)c1O	51.6*	-2.7
COc1cc(/C=C/[N+](=O)[O-])c(OC)cc1C	24.8	-3.8
COc1ccc(OC)c(C(c2c(O)c3ccccc3oc2=O)c2c(O)c3ccccc3oc2=O)c1	55.0*	-21.4
C=CCSc1nc2ccccc2c(=O)n1-c1ccc(Cl)cc1	-17.8	1.9
c1cnc2nc(N3CCNCC3)oc2c1	-2.8	.
O=c1oc2ccccc2c(O)c1C(c1ccc([N+](=O)[O-])cc1)c1c(O)c2ccccc2oc1=O	71.0*	-7.1
COc1ccc(N2CCN(Cc3ccc(Cl)cc3)CC2)cc1	34.5	-5.5
CN(C)c1ccc(CN2CC=C(c3ccc(F)cc3)CC2)cc1	51.7*	3.0
CN(C)C(=O)Oc1ccc2c(c1)OC(=Cc1ccccc1Br)C2=O	0.9	-6.8
COc1ccc2c(c1)C1(CCN(S(=O)(=O)c3ccc(F)cc3F)C1)C(=O)N2 (centres undefined)	-4.4	-5.0
Cc1sc(C=C(C#N)C#N)cc1[N+](=O)[O-]	12.8	.
COc1ccc(N2CCN(Cc3ccc(F)cc3)CC2)cc1	22.3	-0.2
O=[N+]([O-])c1ccc(N2CCOCC2)c2nonc12	.	-84.2
O=S(=O)(F)c1ccc(-c2nnc(-c3ccccc3)o2)cc1	9.0	2.9
COc1cc(/C=C/[N+](=O)[O-])cc(I)c1OCc1ccccc1	3.7	-3.9
CC1(C)CCC(C)(C)c2cc(-c3csc(-c4c(Cl)cc(C(F)(F)F)cc4Cl)n3)ccc21	.	0.5
O=C1OC(c2cncc(Br)c2)=N/C1=C\c1ccco1	3.0	2.9
Cc1nc(C(=O)Nc2ccc3c(c2)OCO3)c(C)n1C1CCN(C)CC1	71.4*	-2.0
SMILES	mHTT-CaM PPI inh	Pf apPOL inh
CCSc1nc2ccccc2c(=O)n1-c1ccc(Cl)cc1	-9.9	2.2
O=[N+]([O-])c1ccc(SCC(Cl)CS(=O)(=O)Cc2ccccc2)cc1 (centres undefined)	1.0	-7.3
Cc1cccc(/C=C/c2nc3ccccc3c(=O)n2-c2cccc(O)c2)c1	24.7	-12.3
COC(=O)C(O)(c1ccccc1)C1CCC1 (centres undefined)	-6.3	.
CCc1c(C(=O)O)nnn1Cc1c(F)cccc1Cl	8.1	-2.7
COc1cccc(-n2c(/C=C/c3cccc([N+](=O)[O-])c3)nc3ccccc3c2=O)c1	26.5	-1.0
CCN1C(=O)NC(=O)/C(=C/c2cn(CC(=O)NCCOC)c3ccccc23)C1=O	5.0	-5.8
COc1ccc(N2CCN(Cc3cccc(Cl)c3Cl)CC2)cc1	56.3*	5.2
Cc1nc(C(=O)Nc2ccc3c(c2)OCCO3)c(C)n1C1CCN(C)CC1	13.9	2.8
O=c1cccc2n1CC1CC2CN(Cc2cc(Br)ccc2O)C1 (centres undefined)	3.1	1.4
COc1cccc(C=C2Oc3cc(OC(=O)N(C)C)ccc3C2=O)c1OC	4.0	0.5
Nc1ccc([N+](=O)[O-])c2nonc12	53.2*	.
Cc1cc([N+](=O)[O-])nn1CC(=O)Nc1ccc(Cl)cc1C(=O)c1ccccc1	3.0	1.0
O=[N+]([O-])c1c(Br)sc(Br)c1[N+](=O)[O-]	51.8*	.
CCOc1cc(/C=C/[N+](=O)[O-])cc(I)c1O	56.6*	-1.7
CCCCCCC(=O)OC1CCC2(C)C(=CCC3C4CCC(=O)C4(C)CCC32)C1 (centres undefined)	-14.6	-8.1
CC1N=C(c2ccccc2)c2ccccc2N(CC(=O)Nc2ccc(F)c(Cl)c2)C1=O (centres undefined)	66.0*	-19.2
CN1CCc2[nH]c(=S)c(C#N)c(-c3cccs3)c2C1	52.3*	.
O=C(CCN1CCOCC1)Nc1ccc(Br)cc1C(=O)c1ccccc1	80.6*	-1.5
c1ccc2c(c1)CCc1c-2[nH]c2ccccc12	62.5*	-4.8
CCN1C(=O)NC(=O)/C(=C/c2cn(CC(=O)NCc3ccco3)c3ccccc23)C1=O	51.0*	-1.0
O=c1oc2ccccc2c(O)c1C(c1ccccc1[N+](=O)[O-])c1c(O)c2ccccc2oc1=O	24.0	-4.8
CC(=O)[C@@]12N[C@@H]1CC1C3CC=C4C[C@@H](O)CC[C@]4(C)C3CC[C@@]12C (some centres undefined)	-4.7	.
Fc1nc(N2CCNCC2)c(F)c(Sc2ccc(Cl)cc2)c1F	96.3*	.
CN(C)c1ccc(CN2CCN(c3ccc(F)cc3)CC2)cc1	37.6	-3.9
SMILES	mHTT-CaM PPI inh	Pf apPOL inh
COc1ccccc1C=C1Oc2cc(OC(=O)N(C)C)ccc2C1=O	0.1	-6.9
CC(c1c(O)c2ccccc2oc1=O)c1c(O)c2ccccc2oc1=O	5.0	0.7
CN1CCc2[nH]c(=S)c(C#N)cc2C1	22.9	.
O=[N+]([O-])C12C=CCC([N+](=O)[O-])(CN(CCO)C1)C2 (centres undefined)	-4.0	-5.2
CN(C)C(=O)Oc1ccc2c(c1)OC(=Cc1ccccc1)C2=O	2.4	-3.5
CCCn1cc(C(=O)Nc2ccccc2CC)c2cccnc21	1.7	0.9
CCOc1cc(C(c2c(O)c3ccccc3oc2=O)c2c(O)c3ccccc3oc2=O)ccc1O	84.0*	-9.7
S=C(S)N1CCCCC1	.	1.2
CCN1C(=O)NC(=O)/C(=C/c2cn(CC(=O)N3CCCCC3)c3ccccc23)C1=O	7.0	0.8
CCN(CC)C(=O)Cn1cc(/C=C2\C(=O)NC(=O)N(c3ccccc3F)C2=O)c2ccccc21	62.0*	-3.4
COc1ccc(CN2CCN(c3cccc(Cl)c3)CC2)cc1O	11.8	-5.2
CC1=Nc2ccccc2C1=Cc1c(O)[nH]c(=O)[nH]c1=O	54.0*	-49.6
N#CC1=C(N)C(C#N)(C#N)C(c2ccccc2C(F)(F)F)C2CSCC=C12 (centres undefined)	55.0*	-2.9
O=C(Cc1ccsc1)N1CCCN(C2CCN(Cc3ccc(F)cc3)C2=O)CC1 (centres undefined)	39.2	0.8
Cc1ccc(-c2nc3ccccc3c(=O)n2-c2cccnc2)cc1	1.7	-8.5
COc1cc(OC)c(C=C(C#N)C#N)cc1Br	-7.2	.
COc1ccc(C=C2C(=O)NC(=S)NC2=O)cc1Br	.	64.2*
COCCN1CCC(N2CCCN(C(=O)COc3ccc(F)cc3)CC2)C1=O (centres undefined)	19.3	1.3
Cc1ccc(N2CCN(CCc3ccccc3)CC2)cc1	14.9	-2.9
COC(=O)c1ccc(CCl)s1	100.0*	.
O=[N+]([O-])c1ccc(Cl)c2nonc12	96.4*	.
O=C(CN1CCOCC1)Nc1ccc(Br)cc1C(=O)c1ccccc1	2.9	-3.8
O=[N+]([O-])c1c(Br)c([N+](=O)[O-])c2n[nH]nc2c1Br	88.0*	-4.2
